Source: PubChem (National Center for Advancing Translational Sciences (NCATS))
IL-1B inflam inh: qHTS for Inhibitors of Inflammasome Signaling: IL-1-beta AlphaLISA Primary Screen | THP-1 LPS/ATP IL-1B secretion, AlphaLISA, 16 h; active compounds read low | activity change, % at 57.5 µM | 360,000 compounds, 4.7% hits; in the data active means activity change below about -50%; inconclusive means mostly about -30% to -49%
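Secreted IL-1B measured by AlphaLISA bead assay after 16 h compound exposure of THP-1 cells; compounds (final up to 57.5 uM) added 1 h before LPS (250 ng/mL) and ATP (1.25 mM) stimulation; lower signal means less secretion.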
HT1080NT lethal: qHTS for induction of synthetic lethality in tumor cells producing 2HG: qHTS for the HT-1080-NT fibrosarcoma cell line | HT-1080-NT fibrosarcoma viability, CellTiter-Glo ATP luminescence, 48 h | Potency, µM (series often up to 46.1 µM), for inactives: at the highest dose activity, negative = less viability, actives largely listed as cytotoxic | 360,000 compounds, 1.6% hits | AID 686970, 2013;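 further: NT is the 2HG producing partner of a matched IDH1 knockdown line; potency means the concentration at half of the fitted maximal effect; 0% = DMSO-treated cells and -100% = media-only wells without cells; nearly all actives have a fitted effect of over 55% in size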
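HT-1080-NT; 750 cells/well; 5% FBS RPMI; 48 h compound, 37 degrees C; CellTiter-Glo luminescence; curve fitting and curve-class assignment.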
TDP1 cell noCPT: qHTS for Inhibitors of human tyrosyl-DNA phosphodiesterase 1 (TDP1): qHTS in cells in absence of CPT. AID 686978, 2013. Potency, µM (highest dose often 46.2 µM), for the others: top-dose activity change, negative = growth inhibition, most hits filed as inhibitors. DT40 Tdp1-/- hTDP1 cells, no CPT, ATP luminescence, 48 h. 420,000 compounds, 15% hits; further: potency means the concentration at half of the fitted maximal effect; nearly all actives have a fitted effect of over 55% in size
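Growth of hTDP1-complemented DT40 Tdp1-knockout cells is measured by ATP luminescence after at least 48 hr compound exposure at 37 °C, with DMSO substituting for the 20 nM CPT used in the parallel screen.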
TDP1 cell CPT: qHTS for Inhibitors of human tyrosyl-DNA phosphodiesterase 1 (TDP1): qHTS in cells in presence of CPT; chicken DT40 Tdp1-/-;hTDP1 cells + 20 nM CPT, ATP luminescence, 48 h; Potency, µM (doses to about 46.2 µM), for inactives: at the top dose activity change, negative = growth inhibition, hits mostly inhibitors; 420,000 compounds, 12% hits; further: potency means the concentration at half of the fitted maximal effect; nearly all actives have a fitted effect of over 55% in size
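Chicken DT40 Tdp1-/- cells stably complemented with human TDP1 were seeded at 400 cells/well in medium containing 20 nM camptothecin, exposed to pin-transferred compounds, and grown at 37 °C for at least 48 hr. Viability was read as ATP luminescence.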
HT1080 IDH1KD tx: qHTS for induction of synthetic lethality in tumor cells producing 2HG: qHTS for the HT-1080-IDH1KD cell line; HT-1080 IDH1 knockdown viability, ATP luminescence, 48 h; Potency, µM (top dose mostly 46.1 µM), for the others: top-dose activity, negative = toxicity, most hits filed as cytotoxic; 360,000 compounds, 2% hits;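 further: potency means the concentration at half of the fitted maximal effect; 0% = DMSO wells and -100% = cell-free medium wells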
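Knockdown cells (IDH1KD HT-1080) received compounds 2 h after plating at 750 cells/well and were kept 48 h at 37 °C in 5% FBS RPMI. A CellTiter-Glo luminescence read gave % activity for curve fitting.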
Active calls of the source: *; [ ] = another dose, or the depositor's remark. Hits are enriched below; roughly 19% of the tested compounds scored in any of these assays. Unless noted, the call rests on the fitted dose curve; in most records, active means well fitted curve in the direction sought with a large enough effect; inconclusive means small, poorly fitted or top-dose-only effect, or another doubt; inactive means no such curve, though single readings can be large; an effect the other way counts as inactive or inconclusive. Unless noted, on the % scale 0 is the no-effect control and ±100 the full control effect.

`CCCN1CCN(c2cc3c(cc2F)c(=O)c(S(=O)(=O)c2ccc(Cl)cc2)cn3C)CC1` gave TDP1 cell noCPT 23.1µM* and TDP1 cell CPT inconclusive.
`CC1C(=O)N(Cc2cn(Cc3ccco3)nn2)CCS(=O)(=O)N1Cc1ccc(-c2ccc(Cl)c(Cl)c2)cc1` (centres undefined) gave IL-1B inflam inh -51.4*, HT1080NT lethal inconclusive, TDP1 cell noCPT 8.2µM*, TDP1 cell CPT 14.6µM* and HT1080 IDH1KD tx inconclusive.
O=[N+]([O-])c1ccc(S(=O)(=O)N2CCN(C3CCN(Cc4ccccc4)CC3)CC2)cc1 was read as IL-1B inflam inh -9.3, HT1080NT lethal 4.4%, TDP1 cell noCPT inconclusive, TDP1 cell CPT -29.9% and HT1080 IDH1KD tx 2.5%.
Screening CCCOc1ccc(C(=O)NNC(=S)NC(=O)c2ccccc2)cc1 returned IL-1B inflam inh 8.0, HT1080NT lethal inconclusive, TDP1 cell noCPT 16.4µM*, TDP1 cell CPT inconclusive and HT1080 IDH1KD tx inconclusive.
For O=C(C=CC(=O)OC1CCCCC1)OC1CCCCC1 the results were IL-1B inflam inh -87.9*, HT1080NT lethal -19.1%, TDP1 cell noCPT inconclusive, TDP1 cell CPT -28.1% and HT1080 IDH1KD tx -0.5%.
`Cc1cc(C)c(C)c(S(=O)(=O)N2CCC(C(=O)Nc3ccncc3)CC2)c1C` gave IL-1B inflam inh -8.0, HT1080NT lethal inconclusive, TDP1 cell noCPT 8.2µM*, TDP1 cell CPT inconclusive and HT1080 IDH1KD tx inconclusive.
O=C(NNC(=S)NC(=O)c1cccc([N+](=O)[O-])c1)c1ccc(O)cc1 was read as IL-1B inflam inh 15.3, HT1080NT lethal -22.6%, TDP1 cell noCPT 5.0%, TDP1 cell CPT -0.6% and HT1080 IDH1KD tx -7.8%.
Screening CCC1CN(C)C2Cc3c([nH]c4ccccc34)C(=O)CC1C2C(=O)OC (centres undefined) returned IL-1B inflam inh 7.2, HT1080NT lethal 0.0%, TDP1 cell noCPT -38.4%, TDP1 cell CPT 23.1µM* and HT1080 IDH1KD tx -0.8%.
`CCNC(=O)NC(=O)C(C)Oc1ccc(Br)cc1Br` (centres undefined) gave IL-1B inflam inh 23.0, HT1080NT lethal -19.2%, TDP1 cell noCPT -3.8%, TDP1 cell CPT -3.1% and HT1080 IDH1KD tx 0.0%.
Screening COc1ccccc1CNC(=O)CCCNC(=O)c1ccc(Cl)cc1 returned IL-1B inflam inh 0.2, HT1080NT lethal 12.3%, TDP1 cell noCPT -28.6%, TDP1 cell CPT 2.5% and HT1080 IDH1KD tx 9.8%.
Screening CCn1c(=O)n(-c2ccc3c(c2)OCO3)c2nc(-c3cc(OC)ccc3OC)nc(C(N)=O)c21 returned TDP1 cell noCPT -15.5% and TDP1 cell CPT 10.8%.
Screening COc1ccc(Cn2c(O)c(C=Nc3ccc(C)cc3)c3ccccc3c2=O)cc1 returned IL-1B inflam inh -12.5, HT1080NT lethal 3.2%, TDP1 cell noCPT -21.0%, TDP1 cell CPT -3.0% and HT1080 IDH1KD tx 27.3%.
`CCOC(=O)[C@H]1[C@H]2COc3ccc(Cl)cc3[C@@H]2N2C(=O)CN(Cc3ccco3)C(=O)[C@@]12C` gave IL-1B inflam inh -9.9, HT1080NT lethal -0.1%, TDP1 cell noCPT inconclusive, TDP1 cell CPT 25.9µM* and HT1080 IDH1KD tx 1.6%.
Screening O=C(CN1C(=O)c2ccccc2Sc2ncccc21)Nc1cccc(C(F)(F)F)c1 returned TDP1 cell noCPT inconclusive and TDP1 cell CPT 18.4µM*.
COc1ccc(/C=C/C(=O)N(C(C)C)C(C)C)cc1Br was read as IL-1B inflam inh -26.0, HT1080NT lethal 12.1%, TDP1 cell noCPT 12.6µM*, TDP1 cell CPT inconclusive and HT1080 IDH1KD tx inconclusive.
